TGFb SMAD3 inh = blocks TGF-b signaling; HepG2 CAGA-GFP TGF-b/SMAD3 reporter, GFP fluorescence, 18 h; TGF-beta stimulated, 500 pg/mL final; Potency, µM (top dose mostly 46.1 µM), inactives show at the top dose activity, negative = inhibition, most hits filed as inhibitors; hit rate 1.2% among 410,000; also: potency is read from the fitted curve at half-maximal effect; % is scaled to controls: 0 for no effect and ±100 for the full control effect; nearly all actives have a fitted effect of over 65% in size
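Read-out: total well GFP (ex488/em500-530) summed from mean per-cell fluorescence. Cells: HEPG2 CAGA-GFP, 1% FBS DMEM, 18 h at 37 degrees C with 500 pg/mL final TGF-beta. Unstimulated wells served as the full-inhibition control; stimulated DMSO wells = 0%.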
HepG2 viability = kills HepG2 cells in TGF-b inhibitor counter-screen | HepG2 CAGA-GFP viability, ATP luminescence, 18 h | Potency, µM (highest dose often 46.1 µM), without a hit: at the top dose activity change, negative = cytotoxicity, most hits filed as cytotoxic | hit rate 0.76% among 410,000 | AID 588856; also: potency is read from the fitted curve at half-maximal effect
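HepG2 CAGA-GFP cells (1000/well, DMEM with 1% FBS) received compound, then TGF-beta at 500 pg/mL final, and were incubated 18 hours at 37 degrees C. Viability was read by CellTiter-Glo luminescence. Media-only wells were set as complete cell-killing and DMSO as no toxicity.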
TDP1 cell noCPT = qHTS for Inhibitors of human tyrosyl-DNA phosphodiesterase 1 (TDP1): qHTS in cells in absence of CPT; hit rate 15% among 420,000; Potency, µM (series often up to 46.2 µM), inactives show at the highest dose activity change, negative = growth inhibition, hits mostly inhibitors; DT40 Tdp1-/- hTDP1 cells, no CPT, ATP luminescence, 48 h; AID 686978, 2013; also: potency is read from the fitted curve at half-maximal effect; % is scaled to controls: 0 for no effect and ±100 for the full control effect; nearly all actives have a fitted effect of over 55% in size
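Chicken DT40 Tdp1-/- cells stably complemented with human TDP1 were seeded at 400 cells/well with DMSO in place of 20 nM camptothecin. After compound pinning, cells grew at least 48 hr at 37 °C; viability read by CellTiter-Glo luminescence.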
IL-1B inflam inh = inflammasome signaling inhibition, IL-1 beta readout | THP-1 LPS/ATP IL-1B secretion, AlphaLISA, 16 h; hits give low values | activity change, % at 57.5 µM | hit rate 4.7% among 360,000; in the data active = activity change below about -50%; inconclusive = mostly about -30% to -49%; also: % is scaled to controls: 0 for no effect and ±100 for the full control effect
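Secreted IL-1B measured by AlphaLISA bead assay after 16 h compound exposure of THP-1 cells; compounds (final up to 57.5 uM) added 1 h before LPS (250 ng/mL) and ATP (1.25 mM) stimulation; lower signal means less secretion.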
TDP1 cell CPT = DT40-hTDP1 cell growth loss with CPT | chicken DT40 Tdp1-/-;hTDP1 cells + 20 nM CPT, ATP luminescence, 48 h | Potency, µM (top dose mostly 46.2 µM), inactives show at the highest dose activity change, negative = growth inhibition, most hits filed as inhibitors | hit rate 12% among 420,000 | AID 686979; also: potency is read from the fitted curve at half-maximal effect; % is scaled to controls: 0 for no effect and ±100 for the full control effect; nearly all actives have a fitted effect of over 55% in size
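Chicken DT40 Tdp1-/- cells complemented with human TDP1, 400 cells/well, exposed to compounds plus 20 nM camptothecin for at least 48 h at 37 C; viability read as ATP content by CellTiter-Glo luminescence.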
TDP1 block = TDP1 (human) enzyme inhibition | hit rate 0.28% among 350,000 | Q9NUW8 | recombinant TDP1, AlphaScreen DNA substrate cleavage | AID 485290 | Potency, µM (top dose mostly 130 µM), for inactives: at the highest dose activity change, negative = inhibition, most hits filed as inhibitors; also: potency is read from the fitted curve at half-maximal effect; % is scaled to controls: 0 for no effect and ±100 for the full control effect; nearly all actives have a fitted effect of over 40% in size
Target sequence (Q9NUW8 whole entry, looked up): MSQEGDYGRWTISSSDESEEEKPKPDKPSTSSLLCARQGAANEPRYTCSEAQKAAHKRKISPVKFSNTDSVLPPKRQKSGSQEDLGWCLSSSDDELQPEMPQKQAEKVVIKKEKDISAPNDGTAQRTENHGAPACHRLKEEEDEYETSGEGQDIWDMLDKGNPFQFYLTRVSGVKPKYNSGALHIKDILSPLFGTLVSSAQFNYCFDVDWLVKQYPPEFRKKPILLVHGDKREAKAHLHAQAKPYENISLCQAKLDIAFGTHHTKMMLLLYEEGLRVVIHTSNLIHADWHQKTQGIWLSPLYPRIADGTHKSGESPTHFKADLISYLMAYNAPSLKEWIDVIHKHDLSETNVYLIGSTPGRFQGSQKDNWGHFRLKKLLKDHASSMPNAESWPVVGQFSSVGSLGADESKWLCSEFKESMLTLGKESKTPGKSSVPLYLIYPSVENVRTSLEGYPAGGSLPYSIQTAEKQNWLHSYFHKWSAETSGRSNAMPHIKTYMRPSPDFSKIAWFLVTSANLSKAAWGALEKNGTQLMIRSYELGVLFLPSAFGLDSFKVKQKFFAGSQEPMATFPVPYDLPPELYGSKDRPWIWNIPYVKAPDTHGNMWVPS
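E. coli-derived human Tdp1, 1 nM final. Cpd preinc 15 min RT; substrate 15 nM final, 5 min RT; AS bead mix 10 ug/ml final, 10 min RT. Signal loss = tyrosine-FITC cleavage. No-enzyme wells = max signal.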
An asterisk follows results filed as active; ? = inconclusive; . = not tested or not shown; [ ] = dose if it differs, or a comment. Rows were chosen to be rich in hits. Some 18% of all compounds tested hit in one or more screens of this group. Unless noted, calls follow the shape of the dose curve; as a rule, active = well fitted curve in the direction sought with a large enough effect; inconclusive = small, poorly fitted or top-dose-only effect, or another doubt; inactive = no such curve, though single readings can be large; an effect the other way counts as inactive or inconclusive.

SMILES	TGFb SMAD3 inh	HepG2 viability	TDP1 cell noCPT	IL-1B inflam inh	TDP1 cell CPT	TDP1 block
CS(=O)(=O)c1ccc2nc(NC(=O)c3cccc([N+](=O)[O-])c3)sc2c1	-18.1%	-39.0%	18.4µM*	-2.4	-14.1%	.
CCOc1ccc(/C=C/C(=O)NCCc2ccc(OC)c(OC)c2)cc1	-12.1%	-22.0%	23.1µM*	-1.8	?	5.9%
CSCCC(NC(=O)c1ccco1)C(=O)NC1CCC(C)CC1 (stereo unspecified)	-0.8%	-8.6%	-8.4%	0.8	1.5%	-0.1%
O=C(Nc1cccc(F)c1)C1CCN(c2nc3ccccc3nc2C(F)(F)F)CC1	?	-37.0%	16.4µM*	.	18.4µM*	2.6%
CCC/C=C/c1ccc(CN2C(C(C)C)C(=O)N(Cc3cn(CCC4OCCO4)nn3)CCS2(=O)=O)cc1 (stereo unspecified)	?	-55.9%	13µM*	-12.3	?	.
COc1ccccc1CNC(=O)COC(=O)CSc1ccc(C)c(C)c1	-2.4%	4.1%	-12.4%	11.6	-11.0%	1.7%
O=S(=O)(Nc1cccc(-c2cn3ccsc3n2)c1)c1ccc(F)cc1	-3.9%	-7.4%	?	-17.7	?	7.1%
CCOc1ccc(Sc2cc(C(=O)NCCc3ccccc3)c3ccccc3n2)cc1	15.8%	-5.8%	-28.4%	.	-15.4%	5.2%
Cc1c(C(C)C)c(=O)n(-c2ccccc2)n1C	.	.	-20.4%	.	5.8%	0.0%
COc1ccc(C2CC(=O)Oc3c(C(CCN4CCCC(C)C4)c4ccc(N(C)C)cc4)c(OC)cc(OC)c32)cc1 (stereo unspecified)	-6.2%	-22.4%	?	-10.8	?	23.2%
CCOC(=O)c1ccc(S(=O)(=O)NNC(=O)c2cccc(N(C)C)c2)cc1	-10.8%	2.8%	27.6%	-141.2*	0.6%	0.0%
COc1ccc(-c2csc3ncnc(N4CCN(Cc5ccccc5)CC4)c23)cc1	0.5%	-8.0%	?	-3.1	?	7.2%[56.1 µM]
CC(C)Cn1cc(C(=O)N2CCN(c3ccccn3)CC2)c2c3ccccc3n(C)c2c1=O	-6.9%	-27.8%	?	-5.5	?	6.0%
c1cncc(-c2nc(NCC3COc4ccccc4O3)c3ccccc3n2)c1 (stereo unspecified)	?	-46.2%	?	-78.2*	18.4µM*	8.0%
O=C(Nc1ccc(S(=O)(=O)N2CCCCC2c2cccnc2)cc1)c1c(F)cccc1F (stereo unspecified)	-2.9%	-2.4%	?	-10.1	?	5.0%
O=C(c1cccc(S(=O)(=O)N2CCN(c3ccccc3)CC2)c1)N1CCCC(C(F)(F)F)C1 (stereo unspecified)	?	-0.5%	5.17µM*	-3.3	7.31µM*	-2.3%
COc1ccccc1OCCOCCOc1c(C)cc(C)cc1Br	-29.3%	-17.6%	23.1µM*	-2.4	?	-11.0%
c1cc(Nc2cccc3nccnc23)c2nccnc2c1	3.5%	-30.0%	-21.4%	-54.1*	-18.7%	5.1%
CCOc1ccc(Nc2nc(N)nc(CN3CCN(c4ccccc4F)CC3)n2)cc1	-20.5%	-1.6%	18.4µM*	-7.6	-9.8%	8.2%
COc1cccc(NC(=O)CN(Cc2ccccc2)S(C)(=O)=O)c1	-1.5%	-24.8%	-9.8%	-9.0	-6.4%	4.5%
CCCNC(=O)c1ccc(N2CCC3(CC2)CC(c2ccccc2)=NO3)c([N+](=O)[O-])c1	-3.5%	-19.0%	?	?	20.6µM*	.
CC(C)(C)N1C(=O)[C@H]2[C@@H](c3ccc(Br)cc3)N3C(=O)N(c4cccc(Br)c4)C(=O)[C@@]3(Cc3ccccc3)[C@H]2C1=O	-13.3%	6.9%	8.2µM*	-8.2	?	.
CC(=O)c1c(C)oc2ccc(N(C(=O)Oc3ccccc3)S(=O)(=O)c3ccccc3)cc12	-14.4%	-30.0%	10.3µM*	.	?	2.2%[12.3 µM]
O=C1CCCC(O)=C1C(C#Cc1ccccc1)C1=C(O)CCCC1=O	?	15.8µM*	5.17µM*	-98.9*	3.66µM*	4.6%
CCOc1ccc(C2C=C(c3ccc(C)cc3)Nc3nnnn32)cc1 (stereo unspecified)	18.0%	-20.1%	11.6µM*	-18.9	9.2µM*	6.2%
SMILES	TGFb SMAD3 inh	HepG2 viability	TDP1 cell noCPT	IL-1B inflam inh	TDP1 cell CPT	TDP1 block
C/C(=N\NC(=O)CCC(=O)O)c1c(-c2ccccc2)c2cc(Br)ccc2[nH]c1=O	-6.5%	-8.0%	10.9%	6.5	-13.9%	.
CCn1cc(C(=O)NCCc2ccc(Cl)cc2)c(=O)c2cc(S(=O)(=O)N3CCC(C)CC3)ccc21	-1.5%	-9.5%	18.4µM*	.	?	2.3%
C/C=C1\NC(=O)[C@H](CC(N)=O)N(C)C(=O)C([C@@H](C)O)NC(=O)C(CCCc2ccc(OC)cc2)NC(=O)[C@H](C(C)C)NC(=O)/C(=C\C)NC(=O)[C@H](O)[C@@H](C[C@@H](O)CCCCCCC)NC(=O)[C@H](C)NC(=O)CN(C)C(=O)[C@H](CCC(N)=O)NC1=O (stereo partly specified)	?	-29.5%	8.2µM*	50.0	7.31µM*	.
CCOc1ccc(-c2nc(S(=O)(=O)c3ccccc3)c(N3CCOCC3)o2)cc1	5.0%	-3.6%	-4.2%	-7.8	14.0%	8.4%
COc1ccc(S(=O)(=O)CCC(=O)N2CCN(c3ccc(F)cc3)CC2)cc1	-17.0%	3.9%	25.9µM*	-1.5	20.6µM*	1.1%
COc1ccc(OC)c(S(=O)(=O)NCC(c2cccs2)N2CCc3ccccc3C2)c1 (stereo unspecified)	1.1%	-3.4%	?	2.5	16.4µM*	.
Cc1ccc(Cn2ncc3c(N4CCN(C)CC4)ncnc32)cc1	7.6%	2.4%	10.3µM*	1.7	?	3.8%
CCCCOCCCNC(=O)C[C@@H]1C[C@@]2(C(=O)OC)CCCCC=C2N(CCc2ccc(OC)c(OC)c2)C1=O	.	.	?	-1.8	?	.
COc1ccc(N(CC(=O)N2CCC(C(N)=O)CC2)S(=O)(=O)c2ccccc2)cc1	-2.9%	-9.1%	-17.1%	-7.1	-20.0%	-9.3%
COc1cccc(Oc2cn[nH]c2-c2ccc(OC)cc2O)c1	?	-35.7%	?	-17.9	?	3.8%

Bioassay records (PubChem)
